Hit rate of the full screen: of about 52,000 compounds, about 4,300 (8.3%) were called active. What follows is part of a selection rich in actives, with near analogues and random picks from the rest. A number with no mark means an inactive call. No stated cut-off is given here; in the data, active means survival mostly below about 52% (no sharp cut-off); inactive means mostly above about 56%.
tested on: DeltatarO mutant; assay: growth inhibition of S. aureus wild type versus tarO mutant, primary screen, teichoic acid synthesis inhibitors, RN4220, OD600 (AID 463173); settings: OD600, 18 h, hits give low values, screened at 18.75 µg/mL (by protocol)

SMILES	survival
Cc1ccc(C)c(Cn2c(C(C)NC(=O)c3ccccc3)nc3ccccc32)c1 (stereo not given)	88%
CCOC(=O)c1c(NC(=O)c2cc(OCC)c(OCC)c(OCC)c2)sc2c1CCCCC2	65%
O=C(CCCn1c(=O)c2cccn2c2cccnc21)NCCc1ccc(Cl)cc1	63%
Cc1ccc(C)c(N2CCN(C(=O)CCc3nnc4n(C)c(=O)c5ccccc5n34)CC2)c1	95%
Cc1nc(-c2ccc(F)cc2)sc1CCNC(=O)c1ccc(OC(C)C)cc1	67%
CCc1ccc(NC(=O)CSC2=Nc3ccccc3C3=NC(CCC(=O)NCCc4ccccc4)C(=O)N23)cc1 (stereo not given)	81%
Cn1cc(C(=O)NCCc2ccccc2)c(=O)c2cc(S(=O)(=O)N3CCCCCC3)ccc21	68%
O=C(Nc1ccc(F)c(Cl)c1)N1CC=C(c2c[nH]c3ccccc23)CC1	77%
COc1ccc(OC)c(NCc2cccn2-c2nnc(N3CCCCC3)s2)c1	93%
CCc1ccc(-n2c(=O)c3c4c(sc3n(CC(=O)N3CCC(C)CC3)c2=O)CCC4)cc1	83%
CCCSc1ncc(Cl)c(C(=O)Nc2c(C(=O)c3ccc(C)cc3)oc3ccccc23)n1	56%
O=c1c2ccccc2nc(-c2ccc(Cl)cc2)n1CCCCOc1ccc(F)cc1	45% (active)
Cn1cc(CN(C(=O)Nc2ccccc2)C2CCCCC2)c2ccccc21	-14% (active)
O=c1c2c3c(sc2nnn1CCCCOc1ccc(Cl)cc1)CCCC3	108%
COC(=O)Cn1c(=NC(=O)c2ccc3c(c2)OCCO3)sc2ccccc21	97%
CC(=O)c1cccc(NC(=O)c2cc(-c3ccc4c(c3)OCCO4)on2)c1	45% (active)
CCOC(=O)c1c(-c2ccccc2)oc2ccc(NS(=O)(=O)c3ccc(C(C)C)cc3)cc12	70%
Cc1ccccc1Cn1nnc2sc3c(c2c1=O)CCCC3	-1% (active)
COc1ccc(CCNc2nc(SCc3cccc(Cl)c3)nc3ccccc23)cc1OC	94%
Cc1cccc(N(CC(=O)NCCSCc2ccccc2)S(=O)(=O)c2ccccc2)c1C	57%
COc1ccc(-n2c(SCC(=O)c3ccccc3)nc3c([nH]c4ccccc43)c2=O)cc1	98%
CCOC(=O)Cn1cc2c(c1-c1ccc(Cl)cc1)c(=O)n(C)c(=O)n2C	60%
Cc1[nH]n(-c2ccccc2)c(=O)c1/C=N/NC(=O)c1ccccc1	50%
COC(=O)c1ccc(NC(=O)CCc2c(C)nn(-c3ccc(N4CCOCC4)nn3)c2C)cc1	78%
CCc1ccccc1NC(=O)NC(CC)Cn1nnc2ccccc2c1=O (stereo not given)	61%

SMILES	survival
Cc1ccccc1CNC(=O)CCCn1c(=O)c2cccn2c2ccccc21	68%
C=CCNC(=S)N1CCC(C(=O)c2ccc(C)cc2)CC1	103%
Cc1nn(C(=O)c2ccccc2)c(C)c1Sc1ccc(Cl)cc1	10% (active)
COc1cc(Cl)c(C)cc1NC(=O)c1cc2c(Cl)nc3ccc(C)cc3c2s1	64%
COc1ccc(-c2nc3ccccc3s2)cc1NC(=O)COc1cccc(C)c1	16% (active)
CCN(CC)CCN(C(=O)c1ccco1)c1nc2ccc(Cl)cc2s1	66%
COc1cc(C(=O)N(Cc2ccc(N(C)C)cc2)CC2CCCO2)cc(OC)c1OC (stereo not given)	47% (active)
O=C(CSCc1ccccc1Cl)N1CCN(c2ccc(Cl)cc2)CC1	92%
Cc1cc(NC(=O)NCc2ccc3c(c2)CCN3C(=O)c2ccccc2)ccc1Br	116%
COC(=O)c1ccccc1NC(=O)c1ncoc1-c1ccco1	62%
CC(C)(C)c1ccc(C(=O)NCC(=O)OCc2cc(=O)n3nc(C4CC4)sc3n2)cc1	85%
COc1ccc(CCC(=O)NCc2ccc3c(c2)CCN3C(=O)c2cccc(C)c2)cc1	76%
COc1cc2c(cc1OC)-c1n[nH]c(=S)n1C(C)(C)C2	90%
O=C(NCCCN1CCOCC1)c1ccc2c(c1)N(Cc1ccccc1)C(=O)c1ccccc1S2	98%
CCN(Cc1ccccc1)C(=O)Cn1c(=O)n(-c2ccc(Cl)cc2)c(=O)c2c(C)c(C)sc21	76%
COC(=O)C(C)Sc1nc2c([nH]c3ccccc32)c(=O)n1-c1ccc(OC)cc1 (stereo not given)	64%
O=C(NCc1ccccc1F)C(=O)NCC(c1cccs1)S(=O)(=O)c1cccs1 (stereo not given)	83%
COCCCNc1ncnc2c1cnn2-c1ccc(F)cc1	86%
COc1ccc(CC(=O)NCCc2csc(-c3cccc(C)c3)n2)cc1	68%
COc1ccc(C(=O)Nc2c(C(=O)c3ccccc3)oc3ccccc23)cc1	72%
CCOC(=O)c1ccc(NC(=O)CC2Nc3ccccc3NC2=O)cc1 (stereo not given)	62%
CN1CCN(CCCNC(=O)c2cnn(-c3ccccc3)c2-n2cccc2)CC1	87%
CCOC(=O)c1cnc2ccccc2c1NCCc1ccc(OC)c(OC)c1	33% (active)
Cc1ccc(-c2nc3c(cnn3-c3ccccc3)c(=O)n2-c2cccc(Cl)c2)cc1	33% (active)
COc1ccc(Br)cc1CNC(=O)c1cnc2sc(N3CCC(C)CC3)nn2c1=O	78%

Reference: PubChem BioAssay AID463173 (ICCB-Longwood Screening Facility, Harvard Medical School, 2010)
